Screening data: PubChem, Buhrlage Lab, Dana-Farber Cancer Institute and Novartis Institutes for BioMedical Research (Cambridge, Mass)
Compounds with a hit are over-represented: about 13% of the library has one in this group of screens.
USP17 inh – inhibitors of human USP17 deubiquitinase; Ubiquitin carboxyl-terminal hydrolase 17-like protein 5 (Homo sapiens), A8MUK1; purified USP17, Ub-rhodamine cleavage fluorescence, 3 h; AID 1645855, 2021; 47,000 compounds, 6.5% hits; inhibition, % at 50 µM
USP10 block – inhibitors of human USP10 deubiquitinase | purified USP10, Ub-rhodamine fluorescence, 60 min | inhibition, % at 20 µM | 47,000 compounds, 1.1% hits | AID 1645856, 2021
USP8 block – inhibitors of human USP8 deubiquitinase; Ubiquitin carboxyl-terminal hydrolase 8 (Homo sapiens), P40818; purified USP8, Ub-rhodamine cleavage fluorescence, 30 min; inhibition, % at 20 µM; 47,000 compounds, 4.2% hits; AID 1645853, 2021
USP28 inh – inhibitors of human USP28 deubiquitinase. Ubiquitin carboxyl-terminal hydrolase 28 (Homo sapiens), Q96RU2. purified USP28, Ub-rhodamine cleavage fluorescence, 30 min. inhibition, % at 25 µM. 47,000 compounds, 3% hits. AID 1645857, 2021
USP7 block – inhibitors of human USP7 deubiquitinase; Ubiquitin carboxyl-terminal hydrolase 7 (Homo sapiens), Q93009; purified USP7, Ub-rhodamine cleavage fluorescence; inhibition, % at 20 µM; 47,000 compounds, 0.3% hits; AID 1645854, 2021
USP30 inh – inhibitors of human USP30 deubiquitinase; AID 1645860, 2021; inhibition, % at 25 µM; 47,000 compounds, 5.3% hits; purified USP30, Ub-rhodamine cleavage fluorescence; Ubiquitin carboxyl-terminal hydrolase 30 (Homo sapiens), Q70CQ3
Each line names hits and unclear results; the compound was inactive in the other large screens. No stated cut-off is given here; in the data, active means inhibition above about 30%; inactive means the rest.

N#Cc1ccc(Cl)cc1NC(=O)CSc1ncccc1C(=O)O	none
CC1(C)Cc2cccc(OCC(=O)Nc3nc4ccccc4[nH]3)c2O1	none
O=C(O)CC1(c2ccc(F)cc2)C2CC3CC(C2)CC1C3 (centres undefined)	USP17 inh 31.8, USP8 block 33.5, USP30 inh 40.0
N#Cc1cccc(C(=O)N2CCc3cc(-c4ccno4)ccc32)c1	none
COc1ccc(-c2nnc(SC(C(=O)c3ccccc3)c3ccccc3)o2)cc1 (centres undefined)	none
NS(=O)(=O)c1ccc(CNS(=O)(=O)c2ccc(-c3ccccn3)s2)cc1	USP30 inh 60 (no result: USP17 inh)
Cc1ccccc1NC(=O)C1CCCN(S(=O)(=O)Cc2ccccc2)C1 (centres undefined)	USP17 inh 31.7
COc1ccc2nc(NC(=O)CN3CCC(C(N)=O)CC3)sc2c1	none
COc1cccc(-c2cc(CNC(=O)COc3ccc(F)cc3)no2)c1	USP30 inh 35
CCc1nc(SCC(=O)NCCc2ccc(OC)c(OC)c2)c2oc3ccccc3c2n1	none
CCc1nc(Sc2ccc3ccccc3c2)c2oc3ccccc3c2n1	USP17 inh 51, USP30 inh 52
CC1=C(C(=O)Nc2ccccc2C)C2(CCCCCC2)OC1=O	none
COc1ccccc1CNC(=O)C1CCCN(S(=O)(=O)Cc2ccc(Cl)cc2)C1 (centres undefined)	USP30 inh 30.1
O=C(NCc1ccccc1)c1ccc2c(=O)n(-c3ccccc3)c(=O)[nH]c2c1	USP17 inh 66.2
Cc1cc2c3c([nH]c2cc1S(=O)(=O)N1CCC(C)CC1)CCCC3=O	none
OCCCn1c(-c2ccccc2)cn2c(-c3ccccc3)c(-c3ccccc3)nc12	none
COc1ccc(-n2c(-c3ccccc3)cn3c(-c4ccccc4)c(-c4ccccc4)nc23)cc1	USP17 inh 55, USP8 block 80, USP30 inh 59
O=C(c1cc(-c2ccncc2)c(N2CCOCC2)s1)N1CCCC(O)C1 (centres undefined)	none
COc1ccc(CC(NC(C)=O)C(=O)NC2CCN(c3c(Cc4ccccc4)c(C)nc4ncnn34)CC2)cc1OC (centres undefined)	USP17 inh 47, USP30 inh 71
CCCCOc1ccc(C(=O)Oc2ccc(-n3cnnn3)cc2)cc1	USP8 block 32.8
CCOC(=O)c1noc2nc(C)n(Cc3nc(-c4ccc(OC)cc4)oc3C)c(=O)c12	none
Cc1ccc2[nH]c(=O)c(CNCCN3CCOCC3)cc2c1	none
Cc1cc(C2CN(C(=O)c3cc(-c4cccnc4)n[nH]3)CCO2)ccn1 (centres undefined)	none
COc1ccc(-c2cn3c(-c4ccccc4)c(-c4ccccc4)nc3n2CCc2ccccc2)cc1	USP8 block 73
COc1ccccc1NC(=O)NCc1nc(-c2ccc(C(F)(F)F)cc2)no1	USP30 inh 45.6
COc1ccc(CCNCc2cc3c(C)nn(-c4ccccc4)c3[nH]c2=O)cc1OC	none
CCOC(=O)N1CCN(S(=O)(=O)c2ccc(C(=O)Nc3ccc(OC)c4ccccc34)cc2)CC1	USP8 block 56.2
Cc1cccc(OCc2nc(C)c(C(=O)NC3CCCC3)s2)c1	none
Cc1nc2ccccn2c(=O)c1NC(=O)Cc1ccc(Cl)cc1	none
Cc1ccc(-c2onc(C)c2C)cc1S(=O)(=O)NCc1ccccc1	USP30 inh 34.8
CCN(CC)c1nc(F)c2c(c1F)S(=O)(=O)CCN2Cc1cccnc1	USP17 inh 57.8, USP8 block 89.9
O=C(Nc1ccc2cn[nH]c2c1)c1cc(-c2ccco2)on1	USP8 block 41
COCC(=O)N1C[C@H](Oc2ccccn2)[C@H]2C[C@@H]1Cc1c2[nH]c2ccccc12	none
Cc1cc(-c2noc(-c3cccnc3)n2)c2ccccc2n1	USP17 inh 40
O=C(Cc1ccc(Cl)cc1)Nc1ccccc1N1CCCCC1	none
N#Cc1ccc(-c2nc(-c3cn(Cc4cccc(F)c4)nn3)no2)cc1	USP17 inh 35.8
CN(CC(=O)N1CCC(Cc2ccccc2)CC1)Cc1ccccc1	none
CCC(Oc1ccccc1OC)C(=O)N1CC(=O)Nc2ccccc21 (centres undefined)	none
Cc1cc(N(C)C)n2nc(-c3ccccc3C)nc2n1	none (no result: USP7 block)
COc1cccc2[nH]c(C(=O)N3CCC(n4c(C)nc5cccnc54)CC3)cc12	none
O=C(c1cn(-c2ccccc2)nn1)N1CCCCC1	none (no result: USP17 inh)
COc1ccccc1NC(=O)NCc1nnnn1-c1ccccc1	USP30 inh 32
CCC(C)NC(=O)c1ccc(N2CCSc3ncccc32)s1 (centres undefined)	none
CCc1nc(SCC(=O)Nc2cc(C)ccc2OC)c2oc3ccccc3c2n1	USP17 inh 41, USP30 inh 42
COc1ccc(-c2nc(CNC(=O)COc3ccc(C)cc3)cs2)cc1	USP17 inh 57
COc1cccc(N2CCN(c3ccc4nnc(CCC(=O)N5CCc6ccccc6C5)n4n3)CC2)c1	USP17 inh 72, USP28 inh 39, USP30 inh 48
CCn1c(SCC(=O)c2c(C)[nH]c3ccccc23)nnc1-c1ccc2c(c1)OCCO2	USP17 inh 67, USP28 inh 41, USP30 inh 53
COCCN(C(=O)C1CC1)c1nc(-c2ccccc2)cs1	USP8 block 31.3
COc1cccc(N2CCN(c3ccc4nnc(CCC(=O)NCC5CCCO5)n4n3)CC2)c1 (centres undefined)	none
O=C(Nc1nc2c(s1)COCC2)c1cc(-c2ccco2)[nH]n1	USP17 inh 72.9, USP8 block 86.0, USP28 inh 64.0
CCn1c(=O)c2ccccc2n(Cc2nc(-c3ccc(OC)cc3)no2)c1=O	USP17 inh 35.5
COc1cccc(N2CCN(c3ccc4nnc(CCC(=O)NC5CCCC5)n4n3)CC2)c1	USP8 block 65
Cc1ccccc1OCCSc1nc2ccccc2n1CC(=O)NC1CC1	USP17 inh 31.2, USP30 inh 50.3
O=C(Nc1ccc(-c2nnc3n2CCCCC3)cc1)c1ccc2c(c1)OCO2	USP28 inh 71
NC(=O)C1CCN(C(=O)CN2CCCC2Cn2cccn2)CC1 (centres undefined)	none
Cc1ccc(C2C3=C(CC(c4ccc(Cl)cc4)CC3=O)Nc3ccccc3N2C(=O)c2ccccc2)cc1 (centres undefined)	USP30 inh 36
COc1ccc(CN2CCN3Cc4ccccc4N(C(C)C)CC3C2)cc1 (centres undefined)	none
O=C(NCc1cc(-c2ccc(Cl)cc2)on1)c1ccco1	none
Nc1cc(-c2cn[nH]c2C2CCCN2S(=O)(=O)c2ccccc2)ccn1 (centres undefined)	none
O=C(Nc1ccc2nc3n(c(=O)c2c1)CCCC3)c1ccc2c(c1)OCO2	none
c1cncc(-c2nc(Nc3ccc4c(c3)OCCO4)c3ccccc3n2)c1	USP17 inh 42.0, USP28 inh 43.7, USP30 inh 52.8
CSc1nc(N2CCCC2)c2sccc2n1	USP17 inh 40.3
